Here are results for 25 compounds from the supplement of paper PMC7156485.

Common to all, as to conditions: concentration: 10 µM; 24 h
Experiment [1] has as its system HCC1569. Description: cell number relative to DMSO (% of DMSO); higher = more cells (less growth inhibition / toxicity). In a few lines:
(§1)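 Cells were seeded at 800 per well in 384-well plates with RPMI containing 10% FBS; both HCC1569 and TDF lines were used. Compounds were added at 10 µM for 24 h at 37 °C, in triplicate, before fixation in 3.7% formaldehyde and staining with a rabbit anti-H1.0 antibody, an AlexaFluor 647 secondary and DAPI. H1.0 nuclear intensity or cell number is reported as percent of the plate control using the median of replicates, and HCC1569 values were smoothed for positional effects.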

Experiment [2] deals with TDF. The description is as above. In a few lines:
as §1

Experiment [3] relates to TDF. Description: H1.0 immunofluorescence intensity relative to DMSO (% of DMSO); higher = stronger H1.0 induction, active = 120 or more. In a few lines:
as §1

The subject of experiment [4] is HCC1569. Description: H1.0 immunofluorescence intensity relative to DMSO (% of DMSO); higher = stronger H1.0 induction, active = 140 or more. In a few lines:
as §1

Where “and” joins values, the source holds several entries; their conditions need not be identical. Equal entries are not always repeated.
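For H1.0 immunofluorescence intensity relative to DMSO in this document: TDF is a line of transformed human dermal fibroblasts of mesenchymal origin.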
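For cell number relative to DMSO in this document: TDF denotes transformed human dermal fibroblasts of mesenchymal origin.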

Regarding `CC(=O)OCC(=O)NCCCOc1cccc(CN2CCCCC2)c1.Cl` [Roxatidine acetate.HCl], the cell number in the experiment with HCC1569 [1] amounted to 107; with TDF [2] it was 95.7. The results for the H1.0 immunofluorescence intensity in the experiment on TDF [3] and with HCC1569 [4] were 103 (inactive) and 99 (inactive), respectively.
Regarding `Cc1cc(C)c(NC(=O)CC(CC(=O)[O-])c2cccc3ccccc23)c(C(=O)N2CCC3(CCCC3)CC2)c1.[Na+]` (stereo not given), the cell number with HCC1569 [1] came out at 105; in the experiment with TDF [2], 102. Also, the H1.0 immunofluorescence intensity in the experiment on TDF [3] is 101 (inactive); in the experiment on HCC1569 [4], 99.8 (inactive).
For the compound `CCCCCN(CCCCC)C(=O)C(CCC(=O)O)NC(=O)c1ccc(Cl)c(Cl)c1` (stereo not given) [Lorglumide], the cell number worked out at 100 in the experiment with HCC1569 [1] and 91.5 in the experiment with TDF [2]. Moreover, the values for the H1.0 immunofluorescence intensity in the experiment on TDF [3] and with HCC1569 [4] were 102 (inactive) and 96.4 (inactive), respectively.
On to `CCC(=O)OC(OP(=O)(CCCCc1ccccc1)CC(=O)N1CC(C2CCCCC2)CC1C(=O)O)C(C)C` (stereo not given) [Fosinopril], for which the cell number in the experiment on HCC1569 [1] turned out to be 99.8; in the experiment on TDF [2], 86. Also, the H1.0 immunofluorescence intensity in the experiment with TDF [3] is 96 (inactive); in the experiment with HCC1569 [4], 101 (inactive).
As for `O=C1c2c(O)cc(O)cc2OC(c2ccc(O)c(O)c2)C1O` (racemic), the cell number in the experiment with HCC1569 [1] worked out at 108; in the experiment on TDF [2] it was 109. Besides, the H1.0 immunofluorescence intensity is 87.5 (inactive) in the experiment with TDF [3] and 103 (inactive) in the experiment with HCC1569 [4].
For the compound `COc1ccc(-c2cc(=O)c3c(O)cc(O)cc3o2)cc1O` [Diosmetine], the cell number is 93.5 in the experiment on HCC1569 [1] and 101 in the experiment with TDF [2]. For the same compound, the values for the H1.0 immunofluorescence intensity in the experiment on TDF [3] and in the experiment with HCC1569 [4] were 99.2 (inactive) and 114 (inactive), respectively.
For `COc1cc2ncn(-c3cc(OCc4ccccc4S(C)(=O)=O)c(C#N)s3)c2cc1OC` [IKK-3 Inhibitor IX], the cell number came to 85.9 in the experiment with HCC1569 [1] and 109 in the experiment with TDF [2]. Moreover, the H1.0 immunofluorescence intensity with TDF [3] is 84.2 (inactive); in the experiment with HCC1569 [4] it was 127 (inactive).
For `CC12C=CC(=O)C=C1CCC1C2=CCC2(C)C(C(=O)CN3CCN(c4cc(N5CCCC5)nc(N5CCCC5)n4)CC3)CCC12.O=C(O)C=CC(=O)O` (stereo not given), the cell number in the experiment with HCC1569 [1] was 91.7 and 96.8; in the experiment on TDF [2], 93.4 and 95.2. Moreover, the H1.0 immunofluorescence intensity was 95.3 (inactive) and 98.1 (inactive) in the experiment on TDF [3]; 98 (inactive) and 96.5 (inactive) with HCC1569 [4].
In the case of `COc1ccc(/C=C\c2cc(OC)c(OC)c(OC)c2)cc1O` [2-methoxy-5-[(Z)-2-(3,4,5-trimethoxyphenyl)ethenyl]phenol], the values for the cell number in the experiment with HCC1569 [1] and in the experiment with TDF [2] were 61.6 and 11.5, respectively. The H1.0 immunofluorescence intensity in the experiment on TDF [3] is 179 (active); in the experiment with HCC1569 [4], 162 (active).
On to `COc1cc2nccc(Oc3ccc(NC(=O)Nc4ccc(F)cc4F)c(F)c3)c2cc1OC`, for which the cell number turned out to be 74.9 with HCC1569 [1] and 59.9 with TDF [2]. Also, the H1.0 immunofluorescence intensity in the experiment with TDF [3] was 103 (inactive); in the experiment on HCC1569 [4], 108 (inactive).
As to `CC(C)NCC(O)c1ccc(O)c(O)c1` (racemic) [DL-Isoproterenol], the cell number worked out at 107 in the experiment with HCC1569 [1] and 108 with TDF [2]. The H1.0 immunofluorescence intensity was 93.8 (inactive) in the experiment with TDF [3] and 101 (inactive) in the experiment with HCC1569 [4].
In the case of `COc1cc2ncnc(Nc3ccc(F)c(Cl)c3)c2cc1OCCCN1CCOCC1`, the cell number in the experiment on HCC1569 [1] was determined as 80.2; in the experiment with TDF [2], 101. In addition, the H1.0 immunofluorescence intensity with TDF [3] is 105 (inactive); in the experiment with HCC1569 [4], 112 (inactive).
For `O=C(O)C=CC(=O)O.O=C(O)C=CC(=O)O.OCCOCCN1CCN(C2=Nc3ccccc3Sc3ccccc32)CC1` [Quetiapine Fumarate], the cell number with HCC1569 [1] came to 99.3; in the experiment on TDF [2] it was 97.8. Also, the H1.0 immunofluorescence intensity with TDF [3] was 94.5 (inactive); with HCC1569 [4], 100 (inactive).
Consider `COc1cc(NS(C)(=O)=O)ccc1Nc1c2ccccc2nc2ccccc12.Cl` [Amsacrine hydrochloride], for which the cell number in the experiment with HCC1569 [1] was found to be 67.8; with TDF [2], 32.3. Further, the H1.0 immunofluorescence intensity was 152 (active) in the experiment on TDF [3] and 113 (inactive) with HCC1569 [4].
In the case of `OC1CCN2Cc3ccccc3N=C12` (stereo not given) [Vasicine], the cell number was 102 in the experiment on HCC1569 [1] and 105 in the experiment on TDF [2]. The H1.0 immunofluorescence intensity in the experiment on TDF [3] was 98.7 (inactive); in the experiment with HCC1569 [4] it was 89.7 (inactive).
For the compound `CON=C(C(=O)NC1C(=O)N2C(C(=O)[O-])=C(COC(C)=O)CSC12)c1csc(N)n1.[Na+]` (stereo not given) [Cefotaxime sodium], the cell number in the experiment on HCC1569 [1] came out at 103; in the experiment with TDF [2] it was 117. In addition, the values for the H1.0 immunofluorescence intensity in the experiment on TDF [3] and in the experiment with HCC1569 [4] were 92.3 (inactive) and 87 (inactive), respectively.
Turning to `NS(=O)(=O)c1ccc(S(=O)(=O)Nc2cccc3c(Cl)c[nH]c23)cc1` [N~1~-(3-chloro-1H-indol-7-yl)-1,4-benzenedisulfonamide], the cell number in the experiment on HCC1569 [1] stood at 95.3; with TDF [2], 103. The H1.0 immunofluorescence intensity is 96.2 (inactive) in the experiment with TDF [3] and 107 (inactive) with HCC1569 [4].
On the same counts, the results for `CC1=C(C)C(=O)C(C(CCCCCC(=O)O)c2ccccc2)=C(C)C1=O` (stereo not given) [Seratrodast] are 107, 104, 99.3 (inactive) and 82.5 (inactive).
The matching figures for `Cl.O=c1cc(N2CCOCC2)oc2c(-c3ccccc3)cccc12`: 87.7, 91.7, 86.9 (inactive) and 141 (active).
As to `COC1=C(OC)C(=O)c2ccccc2C1=O` [2,3-Dimethoxy-1,4-naphthoquinone], the cell number in the experiment on HCC1569 [1] is 74.6; with TDF [2], 36.2. Also, the H1.0 immunofluorescence intensity was 114 (inactive) in the experiment on TDF [3] and 128 (inactive) in the experiment on HCC1569 [4].
As to `COc1ccc2c(c1)CCC1C2CCC2(C)C(NCCCCCCN3C(=O)C=CC3=O)CCC12` (stereo not given), the cell number with HCC1569 [1] amounted to 103; in the experiment with TDF [2], 111. Moreover, the figures for the H1.0 immunofluorescence intensity in the experiment on TDF [3] and in the experiment on HCC1569 [4] were 88.6 (inactive) and 103 (inactive), respectively.
As to `CN=C(NC#N)Nc1ccc(C2=NNC(=O)CC2C)cc1` (stereo not given) [Siguazodan], the cell number in the experiment with HCC1569 [1] was 103; in the experiment with TDF [2], 104. For the same compound, the H1.0 immunofluorescence intensity is 95.4 (inactive) in the experiment on TDF [3] and 115 (inactive) in the experiment with HCC1569 [4].
On to `CCCC(CCC)C(=O)NO` [N-hydroxy-2-propylpentanamide], for which the cell number worked out at 100 with HCC1569 [1] and 102 in the experiment on TDF [2]. The H1.0 immunofluorescence intensity in the experiment on TDF [3] is 98.7 (inactive); in the experiment on HCC1569 [4], 80.8 (inactive).
On the same counts, the results for `CCCCCCC(O)CC=CCCCCCCCC(=O)O` (stereo not given) [Ricinoleic acid] are 98.1, 104, 97.7 (inactive) and 101 (inactive).
The matching figures for `COc1ccc(CN(CCN(C)C)c2ccccn2)cc1.O=C(O)C=CC(=O)O` [Pyrilamine maleate]: 103, 104, 99.6 (inactive) and 100 (inactive).
